Assay outcomes (PubChem BioAssay)
The list is not random: actives were taken first. Their share in the collection is about 31%.
PLAP activator: PLAP enzyme activators, biochemical, luminescence, HTS; purified PLAP enzyme, luminescent substrate read-out; active compounds read high; activation fold at 20 µM; 1.2% of 96,000 active; AID 696, 2007; in the data active means activation fold above about 2
Target sequence (P05187 whole entry, looked up): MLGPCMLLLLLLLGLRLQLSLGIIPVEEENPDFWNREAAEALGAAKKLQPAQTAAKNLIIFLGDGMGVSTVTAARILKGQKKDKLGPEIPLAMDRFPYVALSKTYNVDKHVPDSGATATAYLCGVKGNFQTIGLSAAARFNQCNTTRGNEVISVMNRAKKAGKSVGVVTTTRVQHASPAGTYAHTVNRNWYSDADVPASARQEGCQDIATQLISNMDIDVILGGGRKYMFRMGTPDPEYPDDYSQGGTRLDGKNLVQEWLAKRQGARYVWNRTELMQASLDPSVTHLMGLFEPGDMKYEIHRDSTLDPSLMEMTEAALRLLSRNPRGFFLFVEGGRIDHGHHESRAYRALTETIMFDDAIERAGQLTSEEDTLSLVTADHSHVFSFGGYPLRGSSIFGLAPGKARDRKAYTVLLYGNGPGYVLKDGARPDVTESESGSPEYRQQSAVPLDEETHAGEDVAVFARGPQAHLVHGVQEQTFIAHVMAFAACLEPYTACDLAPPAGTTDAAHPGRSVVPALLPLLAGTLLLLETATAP
CYP2C9 activ: human CYP2C9 activators, primary screen, biochemical, luminescence; Cytochrome P450 2C9 (Homo sapiens), P11712; recombinant CYP2C9, luciferin-H conversion; active compounds read high; factor 1 = untreated enzyme, 0 = blocked; activation factor at 5 µM; 1.4% of 96,000 active; AID 1024, 2008;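 active means activation factor of 2 or more for CYP2C9 at a 5 µM dose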;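 further: 0 = sulfaphenazole-blocked wells and 1 = vehicle-only wells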
CYP2C9 inhib: blockers of cytochrome P450 2C9 activity – biochemical, luminescence, ADME assay, primary screen; P11712; CYP2C9 Supersomes, luciferin-H conversion; inhibition, % at 5 µM; 20% of 96,000 active;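 active means blocking of liver enzyme CYP2C9 beyond about 50% at 5 µM, limit read from the data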
CYP2C19 act: human CYP2C19 activators, primary screen, biochemical, luminescence. Cytochrome P450 2C19 (Homo sapiens), P33261. recombinant CYP2C19, luciferin-H EGE luminescence; active compounds read high; 0 = fully inhibited enzyme, 1 = untreated enzyme. 96,000 tested, under 10 active. activation factor at 5 µM;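 active means activation factor of at least 2 at 5 µM in the primary screen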;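 further: 0 = wells with 2.5 mM tranylcypromine and 1 = vehicle-only wells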
CYP2C19 inh: blockers of cytochrome P450 2C19 activity – biochemical, luminescence, ADME assay, primary screen | 21% of 96,000 active | AID 778, 2007 | P33261 | inhibition, % at 5 µM | CYP2C19 Supersomes, luciferin-H EGE luminescence, 30 min;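 active means CYP2C19 inhibition above a set limit at 5 µM in the primary screen, cut at about 50% in these data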;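 further: plate controls were negative control wells for no effect and 2.5 mM tranylcypromine positive control for full effect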
* hit, by the source's call.

SMILES	PLAP activator	CYP2C9 activ	CYP2C9 inhib	CYP2C19 act	CYP2C19 inh
Nc1nnc(Cc2c[nH]c3ccccc23)s1	1.4	1.1	-9	0.7	31
O=C1CN(C(=O)OCc2ccccc2)c2ccccc2N1	1	0.6	43	0.3	69*
Cc1ccccc1C(=O)O/N=C1\CCS(=O)(=O)c2sccc21	1	1	2	1	3
Cc1ccc(NC(=O)c2ccco2)c(NC(=O)Cc2cccs2)c1	0.8	1	2	0.8	15
CC(C)(C)n1nc2c(c1NC(=O)Cc1cccs1)CSC2	1.5	0.2	76*	0.6	38
O=C(Cn1nnc2ccccc21)C1CC1	1	0.8	16	1	-1
O=C(NCc1ccccc1)N(Cc1cc2cc3c(cc2[nH]c1=O)OCO3)CC1CCCO1 (stereo not given)	0.9	1	0	0.9	8
Cc1ccc(S(=O)(=O)N(CC(O)CN2CCCCC2)c2ccccc2)cc1 (stereo not given)	1.1	1	-3	1	2
O=C(CC(=O)NC1CCCCC1)N/N=C/c1cccc2ccccc12	0.9	1	-2	0.9	6
COc1ccc(C2C(C(=O)c3cccs3)=C(O)C(=O)N2c2nnc(C)s2)cc1OC (stereo not given)	1.3	0.8	17	1	3
CN(CCNC(=O)c1cn(C)c2ccc(S(=O)(=O)N3CCCC3)cc2c1=O)CCc1ccccc1	1.5	0.8	18	1.1	-5
CN(CC(=O)N1CCCC1)S(=O)(=O)c1cc(Cl)ccc1Cl	1.1	2.4*	-141	0.8	19
CC1(c2ccccc2)CC(C)(C)N2C(=O)C3(C(C#N)=C(N)Oc4cc(O)ccc43)c3cccc1c32 (stereo not given)	1.7	0.9	8	1.1	-9
CCOC(=O)c1sc(C)c2c1NC1(CCCCC1)NC2=O	1	0.5	47	0.6	40
COCCNC(=O)c1c(N)n(CCC2=CCCCC2)c2nc3ccccc3nc12	1.9	0	96*	0.1	92*
CCCCC(=O)c1ccc(O)cc1	0.8	2.2*	-119	0.8	24
c1cnc(NC2CCCCCC2)nc1	0.9	1.1	-9	1.1	-15
COC(=O)C1=NN(N=O)C2(CC(=O)N(c3cc(C)cc(C)c3)C2=O)C1 (stereo not given)	1.3	0.9	11	0.9	6
Cc1cc(NC(=O)CN2CCC(n3nnc4cc(C(F)(F)F)ccc43)CC2)no1	1.1	0.1	86*	0.2	78*
CCC(C)(C(=O)NC1CCCCC1)N(Cc1ccco1)C(=O)c1ccc2c(c1)OCO2 (stereo not given)	1.8	0.4	60*	0.2	83*
COC(=O)c1ccc(/C=N/OCC(=O)NC2CCCCCCC2)cc1	0.9	0.4	65*	0.8	16
CCc1nc(SCc2nc3ccccc3[nH]2)c2oc3ccccc3c2n1	1.8	0	98*	0	100*
CCOc1ccc(C2OC(=O)Cc3cc(OC)c(OC)cc32)cc1 (stereo not given)	1	0.7	26	0.6	35
CCOc1ccc(C2CC(=O)NC(SCC(=O)OC)=C2C#N)cc1 (stereo not given)	1.2	0.3	69*	0.6	41
COc1ccc2[nH]c(=O)c(CN(Cc3cccs3)Cc3nnnn3C(C)(C)C)cc2c1	1.3	0.1	88*	0.1	91*
SMILES	PLAP activator	CYP2C9 activ	CYP2C9 inhib	CYP2C19 act	CYP2C19 inh
CCOC(=O)N1CCN(c2c(F)cc3[nH]c(=S)[nH]c3c2Br)CC1	1.2	0.3	70*	0.6	42
O=S(=O)(c1ccccc1)c1nc(Nc2ccccc2N2CCOCC2)sc1Cl	1.5	0.1	88*	0.3	74*
Cc1cc(C)n(-c2nc(-c3ccccc3)cs2)n1	1	0.9	7	0.9	5
CCOc1cc(C)cc2oc(=O)cc(-c3ccccc3)c12	0.7	0.5	55*	0.8	19
CCOC(=O)C1=C(C)NC(=O)NC1c1ccc(OC(C)C(=O)O)c(OC)c1 (stereo not given)	1	1.3	-28	1.3	-25
CN1C(=O)NC(c2ccccc2)C2=C1CN(c1ccc3ccccc3c1)C2=O (stereo not given)	1	1	4	1.1	-6
CC(C(=O)NC1CCCC1)N(C(=O)c1snc(C(N)=O)c1N)c1ccc2c(c1)OCCO2 (stereo not given)	1	0.5	50*	0.9	15
